The nature of test [1]: HepG2 liver cancer cell viability effects, profiling panel, resazurin fluorescence, 24 h, PK04 Diversity Set (AID 1172). Further: test concentration not given here. Particulars: higher = more signal.
Test [2] in a line: basal S. cerevisiae growth modulation, no modifier, primary screen, OD600, strain BY4716, 24 h, basal condition (AID 1173). To be noted: OD600, 24 h, higher = more signal, called active from +8 up or from −8 down.
A short description of test [3]: MM1S myeloma cell viability, profiling panel, resazurin fluorescence, basal, 24 h, PK04 Diversity Set (AID 1174).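 Further: MM1S multiple myeloma cell line; test concentration not given here.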 To be noted: higher = more signal, called active from +8 up or from −8 down.
In test [4] the target is Dihydroorotate dehydrogenase (quinone), mitochondrial (Plasmodium falciparum (isolate 3D7)) (UniProt Q08210). Briefly: PfDHODH enzyme inhibitors, primary screen, biochemical, C-terminal His tag, absorbance 600 nm (AID 1175).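 Further: recombinant parasite enzyme with a five histidine tag at its C terminus; test concentration not given here.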 To be noted: DCIP absorbance 600 nm, higher = more signal, called active from +8 up or from −8 down.
Sequence of Dihydroorotate dehydrogenase (quinone), mitochondrial (Plasmodium falciparum (isolate 3D7)) (Q08210 whole entry, looked up): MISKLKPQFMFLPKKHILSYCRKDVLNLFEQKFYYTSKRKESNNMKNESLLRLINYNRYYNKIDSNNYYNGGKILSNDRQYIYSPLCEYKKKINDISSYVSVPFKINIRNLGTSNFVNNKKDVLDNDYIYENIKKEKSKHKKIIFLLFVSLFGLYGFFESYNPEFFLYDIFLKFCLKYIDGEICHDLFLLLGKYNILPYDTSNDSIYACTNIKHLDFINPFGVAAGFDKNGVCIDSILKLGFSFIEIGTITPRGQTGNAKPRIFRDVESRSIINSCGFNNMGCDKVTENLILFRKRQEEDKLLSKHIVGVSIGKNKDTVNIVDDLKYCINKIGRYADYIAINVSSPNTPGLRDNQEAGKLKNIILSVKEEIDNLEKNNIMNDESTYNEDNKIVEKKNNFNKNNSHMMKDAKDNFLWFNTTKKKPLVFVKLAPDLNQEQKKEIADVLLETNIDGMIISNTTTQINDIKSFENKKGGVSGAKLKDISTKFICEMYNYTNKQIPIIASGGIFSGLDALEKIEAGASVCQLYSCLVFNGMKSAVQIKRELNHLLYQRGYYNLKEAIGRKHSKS
The nature of test [5]: P. aeruginosa biofilm formation inhibitors, primary screen, strain PAO1, LB-PBS medium, absorbance 600 nm (AID 1176). Further: test concentration not given here. Particulars: P. aeruginosa PAO1 growth/biofilm, A600, 12 h; higher = more signal.
A short description of test [6]: S. cerevisiae RM11-1a growth modifiers, primary screen, strain RM11-1a, OD600, basal, 24 h (AID 1177).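 Further: cultures grown under basal conditions with no added stressor; test concentration not given here.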 Particulars: OD600, 24 h, higher = more signal, called active from +8 up or from −8 down.
Test [7] in a line: E. coli acrAB mutant growth effects, primary screen, E. coli filamentation inducers, strain DRC39, OD650, 24 h (AID 1178).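 Further: growth measured as culture turbidity by optical density at 650 nm; test concentration not given here.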 To be noted: higher = more signal, called active from +8 up or from −8 down.
Test [8] is described as follows: E. coli acrAB mutant growth effects, primary screen, E. coli filamentation inducers, strain DRC39, OD650, 48 h (AID 1179).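 Further: screen aims at cell division blockers that make cells filament.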 Particulars: E. coli DRC39 delta-acrAB growth, higher = more signal, called active from +8 up or from −8 down.
Test [9] is described as follows: RPMI8226 myeloma cell viability, profiling panel, resazurin fluorescence, basal, 24 h, PK04 Diversity Set (AID 1180).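 Further: RPMI8826 multiple myeloma cell line at 5000 cells per well; test concentration not given here.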 To be noted: higher = more signal.
Test [10] concerns the target E3 ubiquitin-protein ligase XIAP (Homo sapiens) (UniProt P98170). Briefly: XIAP binders, primary screen, biophysical, small-molecule microarray, fluorescence 635 nm (AID 1181).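 Further: score merges 667 nm emission and signal to noise over triplicate slides.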 Particulars: small-molecule microarray binding, higher = more signal.

The source made the active and inactive calls. Unless noted, how the calls were made is not given here.

Sequence of E3 ubiquitin-protein ligase XIAP (Homo sapiens) (P98170 whole entry, looked up): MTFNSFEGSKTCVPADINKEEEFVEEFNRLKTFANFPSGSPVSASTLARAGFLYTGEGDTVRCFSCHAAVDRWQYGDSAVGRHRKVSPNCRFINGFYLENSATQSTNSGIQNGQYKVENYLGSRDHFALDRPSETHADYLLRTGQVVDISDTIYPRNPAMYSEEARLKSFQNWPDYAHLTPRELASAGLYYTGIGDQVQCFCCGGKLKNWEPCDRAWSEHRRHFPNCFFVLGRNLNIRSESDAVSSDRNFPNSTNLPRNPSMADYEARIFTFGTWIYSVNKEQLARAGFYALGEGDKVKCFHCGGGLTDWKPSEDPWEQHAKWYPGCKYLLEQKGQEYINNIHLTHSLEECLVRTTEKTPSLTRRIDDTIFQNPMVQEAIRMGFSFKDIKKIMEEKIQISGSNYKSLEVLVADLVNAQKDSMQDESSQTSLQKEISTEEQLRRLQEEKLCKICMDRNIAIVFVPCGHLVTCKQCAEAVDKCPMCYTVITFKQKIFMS

On to `COc1ccc(C(=O)Nc2cccc(CN3C(=O)[C@@]4(O[C@@H](CCn5cc([C@H](O)c6ccccc6)nn5)[C@H]([Si](C)(C)c5ccc(OC)cc5)[C@H]4C)c4ccccc43)c2)cc1`, for which the z-score was -2.55 in test [1]; -1.74 (inactive) in test [2]; -6.53 (inactive) in [3]; 1.38 (inactive) in test [5]; 0.588 (inactive) in [6]; 0.259 (inactive) in [7]. The z-score in test [8] is -0.237 (inactive); in [9] it was -6.13. Moreover, the results for the composite z-score in test [4] and in [10] were -0.0516 (inactive) and -0.0228, respectively.

Turning to `COC(=O)[C@@]1(Cc2ccc(OC)cc2)[C@H]2c3cc(C(=O)N(C)C)n(CCSCCO)c3C[C@H]2CN1C(=O)c1ccccc1`, the z-score was 0.123 in test [1]; 0.32 (inactive) in test [2]; -0.415 (inactive) in [3]; 0.852 (inactive) in test [5]; -0.459 (inactive) in test [6]; 0.219 (inactive) in test [7]. Also, the values for the z-score in test [8] and in test [9] were -0.143 (inactive) and -0.409, respectively. Further, the composite z-score is -0.669 (inactive) in test [4] and -0.0062 in test [10].

Consider `CCCNC(=O)[C@@]1(C)c2ccccc2C(=O)N(C(C)C)[C@H]1c1ccc(CO)cc1`, for which the z-score in [1] is 0.241; in test [2], -0.619 (inactive); in test [3], 0.148 (inactive); in [5] it was 0.332 (inactive); in [6], -0.531 (inactive); in [7] it was -0.252 (inactive). The z-score in [8] was -0.516 (inactive); in test [9], 0.0567. The composite z-score is -0.44 (inactive) in test [4] and -0.0553 in test [10].

In the case of `COCCOC(=O)N1C(=O)[C@@]2(c3cc(C#Cc4ccc(OC)cc4)ccc31)[C@H](c1ccc(O)cc1)N1[C@H](c3ccccc3)[C@H](c3ccccc3)OC(=O)[C@H]1[C@@H]2C(=O)N1CCN(c2ncccn2)CC1`, the z-score was 0.202 in test [1]; 1.03 (inactive) in [2]; 0.292 (inactive) in [3]; 0.173 (inactive) in [5]; 1.75 (inactive) in [6]; 0.307 (inactive) in [7]. Moreover, the z-score was -0.0695 (inactive) in test [8] and 0.138 in test [9]. Also, the composite z-score is 0.0094 (inactive) in [4] and -0.224 in [10].

As to `CN1C(=O)C2C=CC(C(O)C(c3ccccc3)c3ccccc3)N(Nc3ccccc3)C2C1=O` (stereo not given), the z-score in [1] was -0.562; in test [2], -2.21 (inactive); in test [3], -0.978 (inactive); in test [5], 1.16 (inactive); in [6], -0.238 (inactive); in [7], -1.31 (inactive). In addition, the z-score in test [8] was -1.38 (inactive); in test [9], -1.2. Besides, the composite z-score in [4] was 0.0016 (inactive); in [10] it was 0.21.

Regarding `CC(C)C(CO)N1C(=O)[C@@H]2[C@H]3C(=O)OCC=C[C@H]3OC23C=CCN(c2ccc4ccccc4c2)C(=O)[C@@H]13` (stereo not given in full), the z-score in test [1] is -0.128; in test [2], 0.485 (inactive); in test [3], 0.112 (inactive); in test [5] it was -0.497 (inactive); in test [6], 1.24 (inactive); in test [7], 0.483 (inactive). The z-score in test [8] was 0.347 (inactive); in [9], 0.133. Moreover, the composite z-score in test [4] is 0.958 (inactive); in [10], -0.0476.

With `Cn1c2c(c3ccccc31)C(=O)C1NC2C=CC1(C)C(=O)OCc1ccccc1` (stereo not given), the z-score in test [1] was 0.0885; in test [2], 0.272 (inactive); in test [3], -1.35 (inactive); in [5], -0.253 (inactive); in test [6], -0.128 (inactive); in [7], -1.33 (inactive). In addition, the figures for the z-score in test [8] and in test [9] were -1.06 (inactive) and -1.2, respectively. For the same compound, the composite z-score was -0.296 (inactive) in test [4] and 0.0546 in [10].

As to `CO[C@H]1O[C@H](CO)[C@@H](OC(=O)Nc2cccc(F)c2)[C@H](OC(=O)Nc2ccccc2-c2ccccc2)[C@@H]1OC(=O)Nc1ccccc1-c1ccccc1`, the z-score in test [1] is -1.71; in [2], 0.664 (inactive); in [3], -2.52 (inactive); in test [5], 1.39 (inactive); in [6] it was 2.42 (inactive); in test [7], -0.798 (inactive). Also, the figures for the z-score in [8] and in [9] were 0.689 (inactive) and -1.78, respectively. Besides, the composite z-score was -0.59 (inactive) in test [4] and 0.117 in test [10].

Take `C=C(COC)/C(=C/C[C@H](OC(C)=O)c1ccccc1OCCO)c1cnc2ccccc2c1`: the z-score in test [1] is -0.192; in test [2], 1.36 (inactive); in test [3], -0.885 (inactive); in test [5] it was 1.57 (inactive); in test [6] it was 1.19 (inactive); in test [7], -0.447 (inactive). In addition, the z-score in test [8] is -0.334 (inactive); in test [9], -0.784. Moreover, the composite z-score in test [4] is -2.14 (inactive); in test [10], -0.173.

Regarding `Cc1ccc(N2C(=O)c3ccccc3[C@@H](C(=O)NC(C)C)[C@@H]2c2ccc(CO)cc2)nc1`, the z-score in test [1] was 1.48; in test [2], -1.69 (inactive); in test [3], 1.09 (inactive); in [5], 0.69 (inactive); in [6], -0.434 (inactive); in test [7], 0.282 (inactive). Moreover, the z-score in [8] is 0.375 (inactive); in test [9] it was 1.17. Moreover, the composite z-score in test [4] is -0.309 (inactive); in [10], 0.147.

The values are drawn from PubChem BioAssay.
